From PubChem BioAssay
PAX8 reporter: inhibitors of PAX8-driven TPO luciferase reporter, primary screen, RMG-I cells, single concentration; SteadyGlo, 24 h; inhibition, % at 12.6 µM; actives 1.2% (n = 360,000);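 active = mean replicate inhibition at least 60% with every replicate also reaching 60%; inconclusive = only one of the two criteria is met; inactive = mean below 60% and not all replicates reaching 60%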;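 note: luciferase light reporting Pax8 driven TPO promoter activity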
F508del corr: F508del CFTR correction, initial screen, CFBE line, single point | CFBE cells, YFP halide quenching; stimulated with forskolin plus potentiator P3; % fluorescence drop versus neutral controls | activity (quench increase), % at 7.58 µM | actives 0.36% (n = 350,000) | AID 720511, 2013;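 active = mean added fluorescence quench of at least 8% versus neutral control, with both replicates also reaching 8%; inconclusive = only one of the mean or replicate conditions met; inactive = mean below 8% and not both replicates reaching 8%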;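 note: cells transiently co-express mutant CFTR-F508del with the halide-sensitive YFP; corrector assay measuring rescue of mutant channel to the surface after 24 h compound exposure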
FXN GAA850 act: FXN promoter activators, primary screen, cell-based, luciferase luminescence, HEK293 lucGAA850; HEK293 lucGAA850 FXN promoter luciferase reporter, 24 h; percent of 10 µM SAHA response; activation, % at 6 µM; actives 0.56% (n = 360,000); AID 540364, 2011;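 active = activation above the average of all compounds screened plus 3 SD, cutoff fixed separately per campaign, cut at about 7.5% in these data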
EWS-Fli block: EWS/Fli-driven NR0B1 reporter inhibitors, primary screen, A673 cells, NR0B1 luciferase, luminescence, MLPCN library; AID 651661, 2012; inhibition, % at 12.6 µM; actives 0.67% (n = 350,000); viability-normalised;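 active = mean inhibition of at least 50% after viability correction, with every replicate also passing that limit; inconclusive = mean reaches 50% but only one of two replicates passes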;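 note: firefly luciferase signal divided by Alamar Blue viability fluorescence both relative to DMSO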
HIV Env fusion: inhibitors of HIV-1 Env-driven cell-cell fusion, primary screen, HeLa-JRFL effector, CEM21 target cells, luciferase; inhibition, % at 12.3 µM; actives 1.1% (n = 360,000); AID 651610, 2012;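 active = mean replicate inhibition score of at least 50 and every replicate individually at or above 50; inconclusive = only one of the two criteria met; inactive = mean below 50 and not all replicates reaching 50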
GAA30 counter: GAA30 FXN promoter activators, confirmation, counter-screen for GAA850 frataxin promoter activator project, cell-based, luminescence, HEK293, lucGAA30, triplicate. AID 588350, 2011. HEK293 lucGAA30 FXN promoter luciferase, 24 h; DMSO = 0%, 5 µM ipriflavone = 100%. actives 66% (n = 1,900). activation, % at 6 µM. shares compounds with FXN GAA850 act;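 active = mean activation above the mean of solvent-only control wells plus 3 SD, cut at about 22% in these data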;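 note: counterscreen of GAA850 promoter hits where activity marks nonselective or luminescence artifacts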
FXN GAA850 conf: FXN GAA850 promoter activators in reporter cells, confirmation, cell-based, luminescence, HEK293 lucGAA850, triplicate; actives 86% (n = 1,900); shares compounds with FXN GAA850 act; AID 588351, 2011; HEK293 lucGAA850 FXN promoter luciferase reporter, 24 h; 100% = activation by SAHA; activation, % at 6 µM;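 active = mean activation above a set limit taken from the primary screen, cut at about 8% in these data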
Each line names hits and unclear results; the compound was inactive in the other large screens (follow-up assays come after a bar, where shown). Compounds with a hit are over-represented: about 2.5% of the library has one in this group of screens.

N#Cc1ccc(S(=O)(=O)N2CCCCC2c2cc(C(=O)Nc3cccc4c3CCCC4)no2)cc1 (centres undefined)	FXN GAA850 act 7.9, HIV Env fusion 59.9 | GAA30 counter 27.3 | FXN GAA850 conf 12.2
N#C/C(=C\c1ccc(N2CCOCC2)o1)c1ccccc1	FXN GAA850 act 12 (no result: PAX8 reporter, HIV Env fusion) | GAA30 counter 139 | FXN GAA850 conf 45
CCn1c(SCc2ccccc2Cl)nc2nc3c(cc2c1=O)CCCC3	FXN GAA850 act 7.8 (no result: F508del corr) | GAA30 counter inactive | FXN GAA850 conf 12
COc1cc(/C=C/c2ccc3cccc(O)c3n2)cc(Br)c1OC	FXN GAA850 act 9.2 | GAA30 counter inactive | FXN GAA850 conf inactive
Cc1ccc(O)c(NC2=C(Cl)C(=O)N(Cc3ccccc3)C2=O)c1	FXN GAA850 act 8.1 | GAA30 counter inactive | FXN GAA850 conf 12.4
Cc1cc(C)nc(N2N=C(C(C)(C)C)CC2=O)n1	FXN GAA850 act 16.2 (no result: PAX8 reporter, HIV Env fusion) | GAA30 counter inactive | FXN GAA850 conf 8.0
O=C(Oc1c(CN2CCOCC2)cc(Cl)c2cccnc12)c1ccccc1	none (no result: F508del corr)
Cc1ccc(-c2nn3c(C)nnc3s2)cc1NC(=O)C(C)C	none
CCC(C)(C)n1nnnc1C(c1ccc(C)cc1)N(Cc1ccco1)Cc1cccs1 (centres undefined)	FXN GAA850 act 8.3, HIV Env fusion 135 (no result: F508del corr, EWS-Fli block) | GAA30 counter inactive | FXN GAA850 conf 8.8
CCN(Cc1ccccc1)C(c1ccccn1)c1nnnn1C1CCCCC1 (centres undefined)	none (no result: PAX8 reporter, F508del corr, EWS-Fli block, HIV Env fusion)
Cc1ccc2oc(-c3ccc(C)c(NC(=S)NC(=O)c4cccs4)c3)nc2c1	FXN GAA850 act 8.6 | GAA30 counter 96 | FXN GAA850 conf 19
O=C(NN=C1C2CC3CC(C2)CC1C3)c1cccs1	FXN GAA850 act 8.8 (no result: PAX8 reporter, F508del corr, EWS-Fli block, HIV Env fusion) | GAA30 counter 24 | FXN GAA850 conf 11
C[C@@H]1CN([C@H](C)CO)C(=O)c2cc(NC(=O)NC3CCCCC3)ccc2O[C@@H](C)CCCCO[C@@H]1CN(C)C(=O)c1ccccc1	none (no result: FXN GAA850 act)
COc1ccc(Oc2nc3c(c(=O)n(C)c(=O)n3C)n2C)cc1	HIV Env fusion inconclusive
COc1ccc(-n2ncc3c(N4CCCCC4)ncnc32)cc1	none (no result: PAX8 reporter, F508del corr, EWS-Fli block, HIV Env fusion)
Cc1ccc(S(=O)(=O)N(C)C[C@H]2Oc3ccc(NS(C)(=O)=O)cc3C(=O)N([C@H](C)CO)C[C@H]2C)cc1	none (no result: PAX8 reporter, FXN GAA850 act)
Brc1ccc2oc(-c3ccn[nH]3)cc2c1	FXN GAA850 act 7.8 | GAA30 counter 116 | FXN GAA850 conf 38
C[C@H]1CN([C@@H](C)CO)C(=O)c2cc(NC(=O)Nc3ccc4c(c3)OCO4)ccc2O[C@H]1CN(C)C(=O)NC1CCCCC1	none (no result: PAX8 reporter, FXN GAA850 act)
CCn1c(C(=O)N2CCCC(C(=O)NCCc3ccc(C)cc3)C2)cc2sccc21 (centres undefined)	none (no result: PAX8 reporter, F508del corr, EWS-Fli block, HIV Env fusion)
Cc1nn(Cc2ccccc2)c(C)c1NC(=O)CCCn1nc(C)c([N+](=O)[O-])c1C	FXN GAA850 act 8.4 (no result: F508del corr, EWS-Fli block) | GAA30 counter inactive | FXN GAA850 conf inactive
COc1ccc(S(=O)(=O)N2CCCCC2)cc1NC(=O)CCCOc1ccccc1	none
COc1cc(/C=C/C(=O)c2ccc([N+](=O)[O-])o2)ccc1O	FXN GAA850 act 12, EWS-Fli block 55 | GAA30 counter inactive | FXN GAA850 conf inactive
C[C@H](O)C#Cc1ccc2c(c1)O[C@@H](CN(C)C(=O)CN(C)C)[C@@H](C)CN([C@@H](C)CO)S2(=O)=O	none (no result: PAX8 reporter, FXN GAA850 act)
COc1ccc(NC(=O)CCN2C(=O)c3ccccc3C2=O)c(OC)c1	none
CC(C)NC(=O)Nc1ccc2c(c1)C(=O)N([C@@H](C)CO)C[C@@H](C)[C@@H](CN(C)C(=O)NC(C)C)OCCCC[C@H](C)O2	none (no result: FXN GAA850 act, EWS-Fli block)
Cc1ccc(S(=O)(=O)Nc2ccc3c(c2)C(=O)N([C@@H](C)CO)C[C@H](C)[C@H](CN(C)C(=O)c2ccncc2)OCCCC[C@@H](C)O3)cc1	none (no result: FXN GAA850 act)
CC1=CC(=O)N(c2cccc3c(N4C(=O)C=C(C)C4=O)cccc23)C1=O	FXN GAA850 act 9.2 | GAA30 counter inactive | FXN GAA850 conf 26
O=[N+]([O-])c1c(Nc2ccccc2O)cc(Cl)c2nonc12	PAX8 reporter 91.1, FXN GAA850 act 10.8, EWS-Fli block 65.6 | GAA30 counter inactive | FXN GAA850 conf inactive
COc1cc(/C=C2\Oc3cc(O)ccc3C2=O)ccc1O	FXN GAA850 act 8.3 (no result: PAX8 reporter, HIV Env fusion) | GAA30 counter 94 | FXN GAA850 conf 38
C=CCSc1nnc(-c2cc3c(s2)-c2ccccc2CC3)o1	FXN GAA850 act 8.7 (no result: PAX8 reporter, F508del corr, EWS-Fli block, HIV Env fusion) | GAA30 counter 76 | FXN GAA850 conf 28
COc1cc(OC)cc(-c2nnc(Nc3nc4c(F)cccc4s3)o2)c1	none (no result: PAX8 reporter, F508del corr, EWS-Fli block, HIV Env fusion)
Oc1c(C=Nc2ccccc2)sc2ccccc12	FXN GAA850 act 10 | GAA30 counter 112 | FXN GAA850 conf 38
Cc1cc(N)n(-c2ccc(C(=O)O)cc2)n1	none
CCCC(=O)Nc1ccc2c(c1)OC[C@H](C)N(C(=O)c1ccccc1F)C[C@@H](C)[C@@H](OC)CN(C)C2=O	none (no result: PAX8 reporter, FXN GAA850 act, HIV Env fusion)
CC(=O)CSc1ccc(-c2nc3ccccc3[nH]2)cn1	none
CCOc1ccc(C(C)=O)cc1COC(=O)c1ccccc1C(=O)N(C)Cc1ccccc1	FXN GAA850 act 9.5, HIV Env fusion 98.2 | GAA30 counter inactive | FXN GAA850 conf 15.0
O=C(NCC(c1cccs1)N1CCOCC1)c1cc([N+](=O)[O-])ccc1Cl (centres undefined)	none (no result: F508del corr, EWS-Fli block)
CCc1cnc(N2[C@H](C#N)[C@@H](c3ccccc3C3=CCCCC3)[C@@H]2CO)s1	none (no result: PAX8 reporter, FXN GAA850 act, HIV Env fusion)
O=[N+]([O-])c1ccc(Sc2cccc3cccnc23)cc1	FXN GAA850 act 9.3 (no result: PAX8 reporter, HIV Env fusion) | GAA30 counter 83 | FXN GAA850 conf 30
CCn1cnc2scc(-c3ccccc3)c2c1=O	none (no result: F508del corr, EWS-Fli block)
CCC(=O)N1c2ccc(S(=O)(=O)N3CCN(CC)CC3)cc2CC1C (centres undefined)	none
CCN(C[C@H]1N[C@@](C)(C(=O)OC)[C@H]2C(=O)N(Cc3ccccc3)C(=O)[C@@H]12)C(=O)Nc1ccc(Cl)cc1	FXN GAA850 act 14, HIV Env fusion 64 | GAA30 counter 37 | FXN GAA850 conf 15
CO[C@H]1CN(C)C(=O)c2ccc(NC(=O)NC(C)C)cc2OC[C@@H](C)N(C(=O)CN(C)C)C[C@@H]1C	none (no result: FXN GAA850 act)
CN1C(=O)c2cc(NC(=O)Cc3cccs3)ccc2OC[C@@H]2O[C@@H](CC(=O)NCC3CCCCC3)CC[C@H]21	none (no result: FXN GAA850 act, HIV Env fusion)
O=C(Nc1ccc(Cl)cc1)c1ccc2c(=O)n3c(nc2c1)CCCCC3	FXN GAA850 act 18.0, HIV Env fusion inconclusive | GAA30 counter 62.8 | FXN GAA850 conf 24.8
N#C[C@H]1[C@@H](c2ccc(C#CC3CC3)cc2)[C@H](CO)N1S(=O)(=O)c1ccccc1	none (no result: FXN GAA850 act)
O=[N+]([O-])c1ccccc1N/N=C/c1cccc(O)c1O	FXN GAA850 act 12.5 | GAA30 counter 39.8 | FXN GAA850 conf 26.3
O=C(CCS(=O)(=O)c1ccccc1)N(CCCN1CCOCC1)c1nc2ccc(F)cc2s1	FXN GAA850 act 15 | GAA30 counter 105 | FXN GAA850 conf 66
COc1cc(/C=C/C(=O)O)ccc1O	FXN GAA850 act 16 (no result: PAX8 reporter, HIV Env fusion) | GAA30 counter inactive | FXN GAA850 conf inactive
